Assay [1] deals with Thyrotropin receptor (Homo sapiens) (UniProt P16473). The experiment in a line: qHTS Assay for Antagonists of the Thyroid Stimulating Hormone Receptor (AID 488980). Note: series mostly up to about 58 µM; 0% is about no effect. The procedure, abridged:
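Inhibition of cAMP raised by EC80 TSH (4 nM final) was read by HTRF, with lysate cAMP competing against cAMP-d2 for cryptate antibody after 30 min at room temperature. The cells were transfected HEK293 held in phosphodiesterase inhibitor RO 20-1724 at 70 uM.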
In general terms: qHTS replaces the single test concentration by a dilution series.

The target of assay [2] is D(1A) dopamine receptor (Homo sapiens) (UniProt P21728). The experiment in a line: HTS Assay for Allosteric Agonists of the Human D1 Dopamine Receptor: Primary Screen for Agonists (AID 488981). For activation: 0% is about no effect. Note: potency is the fitted concentration of half-maximal effect. Put shortly:
(§1)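 Tetracycline-induced HEK293 Trex D1 cells with forced coupling to calcium, loaded with no-wash calcium dye; kinetic fluorescence read 180 s after compound addition for agonism, then a further 180 s after an EC20 dopamine challenge for potentiation.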

Assay [3] shares this target. The experiment in a line: HTS Assay for Allosteric Agonists of the Human D1 Dopamine Receptor: Primary Screen for Potentiators (AID 488982). Note: 0% is about no effect. Put shortly: as §1
Assay [4] shares this target. Description: HTS Assay for Allosteric Agonists of the Human D1 Dopamine Receptor: Primary Screen for Antagonists (AID 488983).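 Note: calcium flux response to an EC80 dopamine challenge measured with no-wash dye; nearly all actives have a fitted effect of over 65% in size.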 Note: potency is the fitted concentration of half-maximal effect. The procedure, abridged:
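Tetracycline-induced HEK293 T-REx cells expressing force-coupled D1 were plated overnight at 30 C, dye-loaded for calcium, and read kinetically. Compounds were pinned in, then an EC80 dopamine challenge followed after 180 s to reveal antagonism.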

The target of assay [5] is Thyrotropin-releasing hormone receptor (Homo sapiens) (UniProt P34981). Description: qHTS for Small Molecule Agonists and Allosteric Enhancers of Human TRH Receptor: Validation Screen for Agonists (AID 493127;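 active = calcium activation more than 3 SD above the typical response in the agonist read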;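 note: intracellular calcium rise by fluo-8 fluorescence before TRH EC20 addition; 0% is about no effect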). Conditions: TRH receptor agonist cell assay; at 2 µM; stronger effect = higher value. Put shortly: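 TRHR-expressing cells were plated overnight in serum-containing medium, then loaded with fluo-8 calcium dye at room temperature for 30 min–1.5 h. After a 10 s baseline, compound was pin-transferred and calcium fluorescence (ex 480/em 530) read kinetically for agonist response.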
Thyrotropin-releasing hormone receptor (Homo sapiens), sequence (P34981 whole entry, looked up): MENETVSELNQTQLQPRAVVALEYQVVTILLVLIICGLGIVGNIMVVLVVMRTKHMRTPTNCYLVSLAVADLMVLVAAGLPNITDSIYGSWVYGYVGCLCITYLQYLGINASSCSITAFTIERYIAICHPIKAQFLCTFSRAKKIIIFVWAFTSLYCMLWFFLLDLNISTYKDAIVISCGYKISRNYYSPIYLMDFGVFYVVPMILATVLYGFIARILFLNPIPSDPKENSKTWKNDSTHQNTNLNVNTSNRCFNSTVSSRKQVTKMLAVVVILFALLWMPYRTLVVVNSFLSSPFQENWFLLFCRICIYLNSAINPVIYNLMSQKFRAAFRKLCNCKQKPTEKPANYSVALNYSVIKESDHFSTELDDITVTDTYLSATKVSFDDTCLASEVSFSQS

Assay [6] is described as follows: qHTS for Inhibitors of Cell Surface uPA Generation: Validation Assay (AID 493164).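 Note: RAW 264.7 macrophage cells exposed to compound for 18 h; 0% is about no effect.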 Put shortly:
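RAW 264.7, 4000 cells/well, o/n plating; cpd 7-pt 1:5 dilution 2.45 nM–38.3 uM final; 18 h, 37 C/5% CO2; ATP-Lite, 5 s luminescence exposure.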

Assay [7] addresses Galactokinase (Homo sapiens) (UniProt P51570). Description: qHTS Validation Assay for Inhibitors of Human Galactokinase (GALK) (AID 493189). Note: 0% is about no effect. Put shortly:
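Inhibition was measured as remaining ATP, detected by luciferase luminescence after a 1 h room-temperature reaction. Final conditions: 5 nM GALK, 100 uM galactose, 35 uM ATP, pH 8.0 HEPES buffer.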

The target in assay [8] is Phosphoglycerate kinase, glycosomal (Trypanosoma brucei brucei) (UniProt P07378). Description: qHTS Validation Assay to Find Inhibitors of Phosphoglycerate Kinase (AID 504547).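 Note: control wells lack PGK and mark full inhibition.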 Put shortly: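 PGK activity was coupled to GAPDH (100nM final), which generates the unstable substrate 1,3-bisphosphoglycerate in-well. Reactions ran 60 minutes at room temperature in 100mM TEA pH 7.6, 5mM MgCl2, 0.01% Tween-20, then Kinase-Glo Plus luminescence was read.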
Phosphoglycerate kinase, glycosomal (Trypanosoma brucei brucei), sequence (P07378 whole entry, looked up): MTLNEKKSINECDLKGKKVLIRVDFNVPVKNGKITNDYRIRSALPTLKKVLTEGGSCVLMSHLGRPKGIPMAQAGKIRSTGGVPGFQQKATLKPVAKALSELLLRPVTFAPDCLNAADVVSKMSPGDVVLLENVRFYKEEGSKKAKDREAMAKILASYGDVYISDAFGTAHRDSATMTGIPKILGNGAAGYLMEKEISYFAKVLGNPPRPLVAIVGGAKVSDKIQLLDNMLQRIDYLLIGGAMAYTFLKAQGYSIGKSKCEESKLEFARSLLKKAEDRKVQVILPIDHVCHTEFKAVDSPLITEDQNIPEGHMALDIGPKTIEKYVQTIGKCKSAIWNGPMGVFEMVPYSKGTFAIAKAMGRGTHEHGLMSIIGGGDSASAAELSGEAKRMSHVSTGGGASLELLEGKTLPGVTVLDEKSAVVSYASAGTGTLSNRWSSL

Assay [9] concerns the target phosphoglycerate mutase (Leishmania major) (UniProt Q4Q090). Description: qHTS Validation Assay to Find Inhibitors of Phosphoglycerate Mutase (AID 504548). Note: series mostly up to about 58 µM; % is set by controls: 0 for no effect and ±100 for the full control effect. To be noted: Potency: inhibition qHTS. Put shortly:
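Lm PGAM 1.25nM final; 100 mM TEA pH 7.6, 5 mM MgCl2, 0.01% Tween-20; 45 min RT; Kinase-GloPlus, 10 min; end-point luminescence. Enzyme-free wells as negative controls.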

Assay [10] addresses Ubiquitin carboxyl-terminal hydrolase 1 (Homo sapiens) (UniProt O94782). Description: Inhibitors of USP1/UAF1: Pilot qHTS (AID 504865). Note: nearly all actives have a fitted effect of over 35% in size. Note: potency is the fitted concentration of half-maximal effect. The procedure, abridged:
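Deubiquitinase activity followed as kinetic rhodamine fluorescence release from 150 nM Ub-Rho. 1 nM USP1/UAF1 with compound, after 15 min room-temperature preincubation, in HEPES pH 7.8 buffer containing TCEP, EDTA, BSA and Tween-20.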

The nature of assay [11]: qHTS for Inhibitors of ATXN expression: Validation of Cytotoxic Assay (AID 588349). Note: % is set by controls: 0 for no effect and ±100 for the full control effect. Put shortly: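 HEK293 cells were dosed with titrated compounds for 72 hr at 37 degrees C. Viability was read by CellTiter Glo luminescence, with intracellular ATP as the marker of cell survival.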
A short description of assay [12]: qHTS for Inhibitors of ATXN expression: Validation (AID 588378). Note: series mostly up to about 57 µM; % is set by controls: 0 for no effect and ±100 for the full control effect; nearly all actives have a fitted effect of over 75% in size. Put shortly:
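Luciferase luminescence (Bright-Glo) from an ATXN2-FFLuc HEK293 line after 24 h compound exposure at 37 °C, preceded by a CellTiter-Fluor fluorescence viability read. Serial dilutions of a reference ATXN2 inhibitor and a luciferase inhibitor served as controls.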

Assay [13] in a line: Validation screen for small molecules that induce genotoxicity in human embryonic kidney (HEK293T) cells expressing luciferase-tagged ELG1 (AID 493106). Note: 0% is about no effect. Put shortly: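 HEK293T cells expressing luciferase-tagged ELG1 were exposed to compound or DMSO vehicle for 16 hr at 37 °C, 5% CO2. Genotoxic stress raises ELG1 levels, so increased luciferase signal after ONE-Glo addition and 30 min at room temperature marks hits.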

Assay [14] in a line: Nrf2 qHTS screen for inhibitors: Validation (AID 493153; active = well fitted inhibition curve with a large enough effect in the main read-out, with a control signal flat, not every such curve was filed as active). To be noted: Potency: luciferase luminescence; viability change: measured here: cytotoxicity max response. Put shortly:
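A549 cells carrying an ARE-driven firefly luciferase reporter, in 5% FBS OPTI-MEM, were treated with compounds in concentration-response for 18-24 h at 37°C. Viability was read by CellTiter-Fluor fluorescence, then Nrf2 activity by luciferase luminescence.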

The nature of assay [15]: Validation screen for small molecules that induce DNA re-replication in SW480 colon adenocarcinoma cells (AID 504364). Note: 0% is about no effect. The procedure, abridged: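 SW480 cells seeded at 250 per well were exposed to compound or DMSO for 48 hr at 37 C, 5% CO2, then stained with Hoechst for 40 min. DNA content per nucleus was imaged (405 nm ex, 500-530 nm em).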
The target in assay [16] is Peptidyl-prolyl cis-trans isomerase NIMA-interacting 1 (Homo sapiens) (UniProt Q13526). Description: qHTS Validation Assay to Find Inhibitors of Pin1 (AID 504536; active = well fitted inhibition curve with a large enough effect in the polarisation, with a control signal flat, not every such curve was filed as active; the % refers to the polarisation;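 note: 0% = full Pin1 enzyme wells and -100% = no-enzyme wells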). The procedure, abridged: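 Fluorescence polarization competition: compounds (titration) displace HiFluor-488-labeled Pin1-1b peptide from Pin1 (0.3 uM final) in pH 7.5 HEPES buffer with DTT, 10 min at room temperature; %Activity normalized to no-enzyme wells, curves fitted.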

The target of assay [17] is Transient receptor potential cation channel subfamily V member 1 (Homo sapiens) (UniProt Q8NER1). Description: HTS Assay for Compounds that Act as Enhancers of the Vanilloid Receptor 1 (AID 488979). Note: 0% is about no effect. Put shortly: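 TRPV1 cells loaded with Fluo-8 calcium dye; compound added and Ca2+ signal (ex 480/em 520 nm) followed 3 min, then capsaicin at EC20 added and read 2 more min to detect enhancement.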

Assay [18] addresses ATPase family AAA domain-containing protein 5 (Homo sapiens) (UniProt Q96QE3). The experiment in a line: Validation screen for small molecules that inhibit ELG1-dependent DNA repair in human embryonic kidney (HEK293T) cells expressing luciferase-tagged ELG1 (AID 493107).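 Note: cells co-treated with the DNA-damaging agent 5-fluorouridine alongside compound; series mostly up to about 46 µM; % is set by controls: 0 for no effect and ±100 for the full control effect; inhibitors lower the ELG1-luciferase luminescence signal; nearly all actives have a fitted effect of over 70% in size.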 The procedure, abridged:
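HEK293T cells expressing luciferase-tagged ELG1 were co-treated with 5-fluorouridine and compound or DMSO for 16 hr at 37 °C, 5% CO2. Luciferase activity was then read with ONE-Glo after 30 min at room temperature; suppressed signal indicates blocked ELG1 function.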

Assay [19] addresses ATP-dependent 6-phosphofructokinase (Trypanosoma brucei brucei) (UniProt O15648). Description: qHTS Assay to Find Inhibitors of T. brucei phosphofructokinase: hit validation (AID 492961). Note: series mostly up to about 51 µM; % is set by controls: 0 for no effect and ±100 for the full control effect. The procedure, abridged: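 Luminescence from ADP-Glo reports ADP generated as T. brucei PFK (1.25 nM) phosphorylates 0.5 mM fructose-6-phosphate using 0.1 mM ATP. Reactions ran 45 min at room temperature, pH 8.0.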

The source of these data is PubChem BioAssay (NCATS).

SMILES strings stand for the structures. Results filed as inconclusive are left out. The source made the active and inactive calls. Unless noted, calls come from the whole dose curve; as a rule, active = well fitted curve in the direction sought with a large enough effect; inconclusive = small, poorly fitted or top-dose-only effect, or another doubt; inactive = no such curve, though single readings can be large; an effect the other way counts as inactive or inconclusive.

ATPase family AAA domain-containing protein 5 (Homo sapiens), sequence (Q96QE3 whole entry, looked up, the tested form may be a part): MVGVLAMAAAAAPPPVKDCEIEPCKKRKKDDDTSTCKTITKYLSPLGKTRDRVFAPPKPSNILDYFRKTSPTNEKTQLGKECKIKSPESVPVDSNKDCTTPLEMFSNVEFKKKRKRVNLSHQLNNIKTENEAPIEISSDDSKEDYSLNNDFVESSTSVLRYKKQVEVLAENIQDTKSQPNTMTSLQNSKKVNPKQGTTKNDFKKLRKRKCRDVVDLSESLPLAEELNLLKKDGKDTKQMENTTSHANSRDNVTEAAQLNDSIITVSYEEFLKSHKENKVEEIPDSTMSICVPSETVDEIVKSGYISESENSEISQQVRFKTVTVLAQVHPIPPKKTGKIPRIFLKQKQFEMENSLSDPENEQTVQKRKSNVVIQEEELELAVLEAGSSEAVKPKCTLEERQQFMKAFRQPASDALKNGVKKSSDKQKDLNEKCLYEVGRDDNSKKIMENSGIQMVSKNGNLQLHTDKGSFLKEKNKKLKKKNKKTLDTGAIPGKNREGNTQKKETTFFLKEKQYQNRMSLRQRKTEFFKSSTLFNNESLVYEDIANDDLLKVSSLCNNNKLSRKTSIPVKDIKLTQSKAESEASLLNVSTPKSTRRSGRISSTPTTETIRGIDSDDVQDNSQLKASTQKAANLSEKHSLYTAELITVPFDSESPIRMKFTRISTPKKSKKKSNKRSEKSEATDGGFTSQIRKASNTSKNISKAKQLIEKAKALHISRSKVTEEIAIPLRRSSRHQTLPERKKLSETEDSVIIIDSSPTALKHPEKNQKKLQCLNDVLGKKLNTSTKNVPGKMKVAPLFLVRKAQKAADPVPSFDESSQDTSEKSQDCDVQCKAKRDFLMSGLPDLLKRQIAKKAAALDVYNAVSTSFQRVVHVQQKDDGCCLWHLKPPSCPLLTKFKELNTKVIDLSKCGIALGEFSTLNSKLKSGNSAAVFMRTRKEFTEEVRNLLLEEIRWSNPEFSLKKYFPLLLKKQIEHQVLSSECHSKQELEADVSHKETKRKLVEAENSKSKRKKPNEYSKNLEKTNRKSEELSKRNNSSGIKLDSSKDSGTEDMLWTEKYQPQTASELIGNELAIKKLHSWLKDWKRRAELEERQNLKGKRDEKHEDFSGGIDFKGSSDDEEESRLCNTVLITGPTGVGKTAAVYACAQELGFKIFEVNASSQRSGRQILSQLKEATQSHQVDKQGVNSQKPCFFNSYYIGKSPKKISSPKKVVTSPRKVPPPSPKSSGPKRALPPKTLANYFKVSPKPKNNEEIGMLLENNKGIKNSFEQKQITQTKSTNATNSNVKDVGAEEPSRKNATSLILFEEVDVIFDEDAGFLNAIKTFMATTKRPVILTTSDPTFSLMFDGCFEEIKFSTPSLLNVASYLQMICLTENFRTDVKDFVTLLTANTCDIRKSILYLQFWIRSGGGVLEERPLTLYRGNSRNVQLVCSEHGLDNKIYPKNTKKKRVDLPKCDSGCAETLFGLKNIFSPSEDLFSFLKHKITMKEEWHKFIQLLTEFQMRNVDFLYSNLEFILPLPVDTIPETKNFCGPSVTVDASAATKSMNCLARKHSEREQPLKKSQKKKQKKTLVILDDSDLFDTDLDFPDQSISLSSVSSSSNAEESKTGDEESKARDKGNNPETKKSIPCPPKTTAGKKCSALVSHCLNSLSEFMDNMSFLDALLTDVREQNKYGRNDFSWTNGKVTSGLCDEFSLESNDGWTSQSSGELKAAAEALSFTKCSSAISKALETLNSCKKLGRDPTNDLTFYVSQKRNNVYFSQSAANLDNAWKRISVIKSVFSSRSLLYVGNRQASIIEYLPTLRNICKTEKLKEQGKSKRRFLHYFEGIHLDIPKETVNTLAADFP
D(1A) dopamine receptor (Homo sapiens), sequence (P21728 whole entry, looked up): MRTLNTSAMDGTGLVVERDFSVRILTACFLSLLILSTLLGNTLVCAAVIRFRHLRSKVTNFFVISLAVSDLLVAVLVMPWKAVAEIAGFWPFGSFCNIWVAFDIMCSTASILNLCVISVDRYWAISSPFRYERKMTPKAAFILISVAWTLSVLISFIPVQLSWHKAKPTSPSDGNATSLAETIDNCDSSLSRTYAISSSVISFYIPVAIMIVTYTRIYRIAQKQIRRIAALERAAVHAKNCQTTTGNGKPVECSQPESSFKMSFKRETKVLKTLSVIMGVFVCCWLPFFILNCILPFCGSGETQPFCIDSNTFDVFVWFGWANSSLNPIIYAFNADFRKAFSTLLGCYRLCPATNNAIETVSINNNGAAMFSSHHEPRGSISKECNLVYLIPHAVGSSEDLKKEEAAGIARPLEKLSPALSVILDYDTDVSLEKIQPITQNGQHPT
Galactokinase (Homo sapiens), sequence (P51570 whole entry, looked up): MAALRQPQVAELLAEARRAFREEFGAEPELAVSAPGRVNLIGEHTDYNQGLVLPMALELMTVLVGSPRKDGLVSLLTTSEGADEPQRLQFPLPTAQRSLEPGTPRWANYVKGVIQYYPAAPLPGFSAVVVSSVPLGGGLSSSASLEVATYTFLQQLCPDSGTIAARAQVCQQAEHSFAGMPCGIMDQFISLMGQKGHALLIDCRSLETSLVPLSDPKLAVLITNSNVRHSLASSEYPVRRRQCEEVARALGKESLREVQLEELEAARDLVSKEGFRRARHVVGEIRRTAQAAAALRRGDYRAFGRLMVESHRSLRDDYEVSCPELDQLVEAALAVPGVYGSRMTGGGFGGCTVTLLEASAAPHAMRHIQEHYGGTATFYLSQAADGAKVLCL
Thyrotropin receptor (Homo sapiens), sequence (P16473 whole entry, looked up): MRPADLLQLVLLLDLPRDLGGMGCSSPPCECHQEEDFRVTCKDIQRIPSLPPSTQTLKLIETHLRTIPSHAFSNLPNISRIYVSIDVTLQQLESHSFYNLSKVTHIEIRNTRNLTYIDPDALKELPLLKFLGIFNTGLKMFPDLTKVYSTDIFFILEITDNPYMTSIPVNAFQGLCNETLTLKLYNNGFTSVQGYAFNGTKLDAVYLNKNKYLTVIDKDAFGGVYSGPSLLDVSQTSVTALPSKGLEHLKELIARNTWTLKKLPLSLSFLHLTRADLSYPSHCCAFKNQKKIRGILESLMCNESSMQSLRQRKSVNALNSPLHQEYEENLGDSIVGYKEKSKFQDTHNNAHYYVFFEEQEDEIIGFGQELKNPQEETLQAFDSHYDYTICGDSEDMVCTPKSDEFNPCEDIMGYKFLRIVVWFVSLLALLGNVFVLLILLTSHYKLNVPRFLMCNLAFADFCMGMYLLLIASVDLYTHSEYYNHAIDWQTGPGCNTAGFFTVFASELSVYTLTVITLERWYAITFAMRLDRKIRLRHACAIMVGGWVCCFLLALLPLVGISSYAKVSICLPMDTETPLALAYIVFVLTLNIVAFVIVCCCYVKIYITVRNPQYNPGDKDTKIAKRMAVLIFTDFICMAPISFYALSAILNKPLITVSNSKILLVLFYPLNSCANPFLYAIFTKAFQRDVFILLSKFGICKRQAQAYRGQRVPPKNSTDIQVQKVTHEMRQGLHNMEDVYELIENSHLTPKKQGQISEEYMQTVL
Ubiquitin carboxyl-terminal hydrolase 1 (Homo sapiens), sequence (O94782 whole entry, looked up): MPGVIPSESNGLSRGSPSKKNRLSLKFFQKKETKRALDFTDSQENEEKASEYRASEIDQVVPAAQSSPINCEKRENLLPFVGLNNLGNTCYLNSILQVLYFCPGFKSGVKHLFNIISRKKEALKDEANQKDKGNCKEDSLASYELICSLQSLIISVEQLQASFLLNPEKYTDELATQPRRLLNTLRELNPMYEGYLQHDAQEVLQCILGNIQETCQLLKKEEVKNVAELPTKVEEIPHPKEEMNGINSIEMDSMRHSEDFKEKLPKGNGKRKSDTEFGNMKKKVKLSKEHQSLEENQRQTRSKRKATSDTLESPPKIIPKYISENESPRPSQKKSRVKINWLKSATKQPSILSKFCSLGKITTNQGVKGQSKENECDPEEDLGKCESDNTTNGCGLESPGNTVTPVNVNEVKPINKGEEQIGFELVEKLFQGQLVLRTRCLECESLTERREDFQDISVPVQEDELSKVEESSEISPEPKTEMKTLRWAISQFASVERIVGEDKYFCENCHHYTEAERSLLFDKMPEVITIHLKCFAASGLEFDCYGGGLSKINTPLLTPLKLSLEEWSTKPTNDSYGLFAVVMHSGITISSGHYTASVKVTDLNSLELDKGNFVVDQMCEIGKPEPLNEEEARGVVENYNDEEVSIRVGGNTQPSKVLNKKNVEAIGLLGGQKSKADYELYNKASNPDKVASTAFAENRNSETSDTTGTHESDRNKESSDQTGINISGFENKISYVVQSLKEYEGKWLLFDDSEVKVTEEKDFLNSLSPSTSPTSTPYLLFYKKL

Consider `CN(C)S(=O)(=O)c1ccc2c(c1)/C(=C/c1cc3c([nH]1)CCCC3)C(=O)N2`, for which the molecule was called inactive in assay [1] and in assay [6]. Moreover, the Potency is 12.6 µM (active) in [2] and 25.1 µM (active) in assay [10]. In addition, the Potency result in assay [3], in assay [4], in assay [7], in assay [8], in assay [9] and in assay [11] was “inactive” each time. Also, in assay [12], the Potency entry was “inactive”. Moreover, the activation in assay [5] was 26.3% (inactive).

In the case of `CN1CCCC1CCOC(C)(c1ccccc1)c1ccc(Cl)cc1` (stereo not drawn), the result in assay [1] and in [6] was inactive. Moreover, the Potency result in assay [2], in assay [13], in assay [14], in assay [7], in assay [15] and in assay [16] was “inactive” in each case. The Potency result in assay [8], in [9] and in assay [10] was “inactive” throughout. Also, the activation in assay [5] is 1.88% (inactive). In addition, the viability change in assay [14] was -0.239%.

On to `NCC(O)c1ccc(O)c(O)c1` (stereo not drawn), for which the result in [17] and in assay [6] was inactive. The Potency entry in assay [2], in [3], in assay [13], in assay [14], in [7] and in [15] was “inactive” throughout. For the same molecule, the Potency result in [16], in assay [9], in assay [10], in assay [11] and in assay [12] was “inactive” throughout. Also, the Potency in assay [4] is 14.1 µM (active). Also, the viability change in assay [14] came to 3.36%.

As for `O[Si](CCCN1CCCCC1)(c1ccc(F)cc1)C1CCCCC1` (stereo not drawn), the call in assay [1] and in assay [6] was inactive. The Potency result in assay [4], in assay [13], in [18], in [14], in assay [7] and in assay [16] was “inactive” each time. The Potency entry in [8], in assay [9] and in assay [10] was “inactive” throughout. Further, the activation in assay [5] is 5.12% (inactive). Also, the viability change in assay [14] was -4.41%.

As to `N#CC(=C(\N)Sc1ccccc1N)/C(C#N)=C(/N)Sc1ccccc1N`, the outcome in [1] was inactive. Further, the Potency result in [2], in [4], in [13], in assay [7], in [16] and in assay [8] was “inactive” throughout. Besides, the Potency entry in assay [9], in assay [10] and in assay [11] was “inactive” throughout. Also, the activation in assay [5] is 2.62% (inactive).

On to `CN1C2CCC1CC(OC(c1ccccc1)c1ccccc1)C2` (stereo not drawn), for which the molecule was called inactive in [1] and in assay [19]. The Potency entry in [2], in [3], in assay [4], in assay [13], in assay [18] and in assay [14] was “inactive” each time. For the same molecule, the Potency result in [7], in assay [15], in assay [8], in assay [9], in assay [10] and in assay [11] was “inactive” each time. Further, the activation in [5] was 1.5% (inactive). For the same molecule, the viability change in [14] is -14.9%.

For `Fc1ccc(CN(C2=NCCN2)c2c(Cl)cccc2Cl)cc1`, the molecule was called inactive in assay [1] and in assay [6]. Besides, the Potency entry in [2], in assay [3], in assay [4], in assay [13], in assay [14] and in [7] was “inactive” throughout. For the same molecule, the Potency result in assay [15], in [16], in assay [8], in assay [9] and in assay [10] was “inactive” throughout. In addition, the activation in assay [5] was 1.31% (inactive). For the same molecule, in [14], the viability change was -18.2%.

As to `O=C1Nc2ccc(I)cc2/C1=C/c1cc(Br)c(O)c(Br)c1`, the outcome in [17], in [1] and in assay [6] was inactive. For the same molecule, the Potency result in [3], in [13], in assay [7], in [15], in assay [8] and in assay [9] was “inactive” throughout. The Potency result in [12] was “inactive”. In addition, in assay [5], the activation is 8.19% (inactive). Moreover, the Potency in assay [10] is 44.7 µM (active).

`CCCN(CCc1ccccc1)C1CCc2c(O)cccc2C1` (stereo not drawn): the molecule was classed as inactive in assay [1] and in assay [6]. In addition, the Potency entry in assay [2], in assay [3], in assay [13], in assay [18], in assay [14] and in assay [7] was “inactive” each time. Also, the Potency result in assay [15], in [16], in [8], in [9], in assay [10] and in [11] was “inactive” each time. Moreover, the activation in assay [5] was 1.25% (inactive). Further, in assay [14], the viability change is -8.23%.
